Data reported in PubChem BioAssay (NCATS).
Inconclusive results are not listed. Where a call stands in place of a potency, no number is given. A number with no mark means an inactive call. The source made the active and inactive calls. The call rests on the fitted dose curve; in most records, active means well fitted curve in the direction sought with a large enough effect; inconclusive means small, poorly fitted or top-dose-only effect, or another doubt; inactive means no such curve, though single readings can be large; an effect the other way counts as inactive or inconclusive.

Columns and labels:
[1] = test system: Hek293T; experiment: Primary qHTS to identify gynecologic anti-cancer compounds using libraries of approved drugs and bioactive compounds (AID 1345084); settings: Gynecologic cancer cell panel viability, ATPlite luminescence, 48 h, control line for the selectivity index; series mostly up to 57.5 µM; further: nearly all actives have a fitted effect of over 55% in size
Summary of the method: (§1)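 48 h compound exposure at 37 C, 5% CO2; five-point qHTS. ATPlite luminescence readout of cell ATP.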

[2] = test system: JEG-3; experiment: as above; settings: Gynecologic cancer cell panel viability, ATPlite luminescence, 48 h; series mostly up to 57.5 µM
Summary of the method: as §1

[3] = test system: OV90; experiment: as above; settings: Gynecologic cancer cell panel viability, ATPlite luminescence, 48 h; series mostly up to 57.5 µM
Summary of the method: as §1

[4] = test system: PA-1; experiment: as above; settings: Gynecologic cancer cell panel viability, ATPlite luminescence, 48 h; series mostly up to 57.5 µM
Summary of the method: as §1

[5] = test system: SKOV3; experiment: as above; settings: Gynecologic cancer cell panel viability, ATPlite luminescence, 48 h; series mostly up to 57.5 µM
Summary of the method: as §1

[6] = test system: Tov-21-G; experiment: as above; settings: Gynecologic cancer cell panel viability, ATPlite luminescence, 48 h; series mostly up to 57.5 µM
Summary of the method: as §1

[7] = test system: Tov112D; experiment: as above; settings: Gynecologic cancer cell panel viability, ATPlite luminescence, 48 h; series mostly up to 57.5 µM
Summary of the method: as §1

[8] = Drug repurposing screens with cells derived from glioblastoma tumor samples (AID 1345199); settings: GBM patient neurospheres viability, ATP luminescence, 48 h; further: nearly all actives have a fitted effect of over 40% in size; further: potency means the concentration at half of the fitted maximal effect
Summary of the method: (§2)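 Primary testing used CD133+ neurospheres from four GBM patients, seven concentrations, 48 h exposure and ATP-based viability; confirmation added three slower-growing patient lines.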

[9] = test system: astro; experiment: as above; settings: viability, ATP luminescence, 48 h; series mostly up to 45.9 µM
Summary of the method: as §2

[10] = at 45.9 µM (top of the series), tumour line B
[11] = at 45.9 µM (top of the series), tumour line D
[12] = at 46 µM (top of the series), tumour line A
[13] = at 46.1 µM (top of the series), tumour line C

| Compound | Potency [1] | Potency [2] | Potency [3] | Potency [4] | Potency [5] | Potency [6] | Potency [7] | activity, negative = cell killing [8, 10] | activity, negative = cell killing [8, 11] | activity, negative = cell killing [8, 12] | activity, negative = cell killing [8, 13] | Potency [9] | activity, negative = cell killing ([8]; at 20 µM (top of the series), tumour line C) | activity, negative = cell killing ([8]; at 21.2 µM (top of the series), tumour line B) | activity, negative = cell killing ([8]; at 21.2 µM (top of the series), tumour line D) | Potency ([8]; tumour line A) |
| --- | --- | --- | --- | --- | --- | --- | --- | --- | --- | --- | --- | --- | --- | --- | --- | --- |
| CC(=O)N[C@@H](CCC(=O)O)C(=O)O | inactive | inactive | inactive | inactive | inactive | inactive | inactive | 2.35% | -7.45% | -9.15% | -3.96% | inactive |  |  |  |  |
| CCN(CC)CCNC(=O)COc1ccc(OC)cc1 | inactive | inactive | inactive | inactive | inactive | inactive | inactive | -17.2% | -10.2% | -59% | -17.2% | inactive |  |  |  |  |
| COc1ccc(C(=O)c2ccccc2O)c(O)c1 | inactive | inactive | inactive | inactive | inactive | inactive | inactive |  |  |  |  | inactive | -19.6% | 4.62% | -15.3% |  |
| OC[C@H]1O[C@@H](Oc2ccc(O)cc2)[C@H](O)[C@@H](O)[C@@H]1O | inactive | inactive | inactive | inactive | inactive | inactive | inactive | 0.949% | 7.3% |  | -9.99% | inactive |  |  |  |  |
| CCCCCCCC/C=C\CCCCCCCCN | inactive | inactive | inactive | inactive | inactive | inactive | inactive | -5.85% | -1.47% |  | -19.7% | inactive |  |  |  |  |
| C=C[C@H]1CN2CC[C@H]1C[C@@H]2[C@@H](O)c1ccnc2ccc(OC)cc12 | inactive | inactive | inactive | inactive | inactive | inactive | inactive | -7.35% | -6.69% |  | 11.9% | inactive |  |  |  | 12.6 µM (active) |
